According to PubChem BioAssay (Tox21):
“And” between values parts separate entries of the source, which are not always exact repeats. Equal values may be shown once. Records with an inconclusive call do not appear. Some compounds were tested as several samples or in several runs, with calls that do not always agree. The source made the active and inactive calls. Unless noted, calls come from the whole dose curve; as a rule, active = well fitted curve in the direction sought with a large enough effect in the repeat runs; inconclusive = weak or mixed curves; inactive = no such curve, though single readings can be large; an effect the other way counts as inactive or inconclusive.

Tests used:
[1] = qHTS assay to identify aromatase inhibitors - cell viability counter screen (AID 743084); conditions: MCF-7 aro ERE viability, CellTiter-Fluor, 24 h; series mostly up to 70.3 µM;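 note: cells stimulated with testosterone during compound exposure; nearly all actives have a fitted effect of over 55% in size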
[2] = molecular target: Aryl hydrocarbon receptor (Homo sapiens) (UniProt P35869); test: qHTS assay to identify small molecule that activate the aryl hydrocarbon receptor (AhR) signaling pathway (AID 743085); conditions: HepG2 AhR-luc (HG2L7.5c1), luciferase, 24 h; series mostly up to 70.3 µM; note: nearly all actives have a fitted effect of over 15% in size; note: potency is the fitted concentration of half-maximal effect;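 for activation: HG2L7.5c1 human HepG2 liver cells with stably integrated DRE-driven firefly reporter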
Chain of Aryl hydrocarbon receptor (Homo sapiens) (P35869 whole entry, looked up): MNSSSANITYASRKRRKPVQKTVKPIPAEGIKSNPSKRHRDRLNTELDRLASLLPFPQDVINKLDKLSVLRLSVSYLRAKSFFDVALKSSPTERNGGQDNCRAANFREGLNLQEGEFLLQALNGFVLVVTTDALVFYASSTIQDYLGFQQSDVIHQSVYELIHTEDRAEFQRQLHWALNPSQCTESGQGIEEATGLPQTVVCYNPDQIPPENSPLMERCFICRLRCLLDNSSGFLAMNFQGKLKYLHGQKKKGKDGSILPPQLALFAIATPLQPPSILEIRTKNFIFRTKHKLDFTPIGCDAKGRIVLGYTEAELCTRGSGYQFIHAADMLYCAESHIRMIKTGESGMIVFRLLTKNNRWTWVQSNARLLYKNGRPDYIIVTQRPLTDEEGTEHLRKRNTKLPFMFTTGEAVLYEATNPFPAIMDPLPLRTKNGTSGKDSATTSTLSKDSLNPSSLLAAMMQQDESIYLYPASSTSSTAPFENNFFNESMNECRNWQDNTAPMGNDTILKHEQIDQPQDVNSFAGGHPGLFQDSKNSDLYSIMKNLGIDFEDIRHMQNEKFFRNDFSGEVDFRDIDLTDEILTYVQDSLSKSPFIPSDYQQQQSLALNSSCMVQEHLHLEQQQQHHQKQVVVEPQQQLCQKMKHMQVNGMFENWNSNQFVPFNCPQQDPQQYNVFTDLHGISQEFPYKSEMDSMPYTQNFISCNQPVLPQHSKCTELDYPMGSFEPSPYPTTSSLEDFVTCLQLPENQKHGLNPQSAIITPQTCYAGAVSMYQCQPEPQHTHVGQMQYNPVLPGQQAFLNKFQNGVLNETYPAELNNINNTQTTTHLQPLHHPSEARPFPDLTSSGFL
Method in brief: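 HepG2 cells (HG2L7.5c1) stably carrying a firefly luciferase reporter driven by 20 dioxin responsive elements were exposed to compound for 24 h at 37C after a 5 h settling period; luminescence rise (ONE-Glo) indicated activation.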

[3] = qHTS assay to identify small molecule that activate the aryl hydrocarbon receptor (AhR) signaling pathway - cell viability counter screen (AID 743086); conditions: HepG2-AhR-luc viability, CellTiter-Fluor, 24 h; series mostly up to 70.3 µM;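 note: HepG2 liver cells carrying the AhR DRE luciferase reporter; nearly all actives have a fitted effect of over 45% in size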
Method in brief: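 Cytotoxicity counter screen: CellTiter-Fluor signal (30 min, 37 C) in 4000 HepG2 cells/well carrying the DRE-luciferase reporter, following 24 h compound exposure at 37 C.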

[4] = molecular target: Peroxisome proliferator-activated receptor gamma (Homo sapiens) (UniProt P37231); test: qHTS assay to identify small molecule agonists of the peroxisome proliferator-activated receptor gamma (PPARg) signaling pathway (AID 743094; active = well fitted activation curve with a large enough effect in the signal ratio in the repeat runs, not every such curve was filed as active; the % refers to the signal ratio); conditions: HEK293H PPARg-UAS-bla, beta-lactamase FRET ratio, 17 h; series mostly up to 57 µM
Chain of Peroxisome proliferator-activated receptor gamma (Homo sapiens) (P37231 whole entry, looked up): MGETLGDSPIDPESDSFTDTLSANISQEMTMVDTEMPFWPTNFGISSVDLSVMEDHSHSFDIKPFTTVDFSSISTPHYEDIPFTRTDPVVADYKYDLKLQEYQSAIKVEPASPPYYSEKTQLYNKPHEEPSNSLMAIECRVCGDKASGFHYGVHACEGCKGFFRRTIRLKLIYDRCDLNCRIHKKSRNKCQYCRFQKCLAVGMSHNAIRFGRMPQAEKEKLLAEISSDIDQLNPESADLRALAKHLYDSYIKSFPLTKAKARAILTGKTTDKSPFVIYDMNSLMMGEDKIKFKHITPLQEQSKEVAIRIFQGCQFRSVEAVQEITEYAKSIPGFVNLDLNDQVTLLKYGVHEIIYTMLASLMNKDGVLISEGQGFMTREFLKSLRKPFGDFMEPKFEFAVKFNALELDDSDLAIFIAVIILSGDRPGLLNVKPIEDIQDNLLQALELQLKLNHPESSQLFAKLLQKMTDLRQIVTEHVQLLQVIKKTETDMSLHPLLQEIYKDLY
Method in brief: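 Fluorescence-based beta-lactamase readout in HEK293H PPARg UAS-bla cells after 17 h compound exposure (37C) and 1 h B/G FRET substrate incubation at room temperature.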

[5] = molecular target: Peroxisome proliferator-activated receptor gamma (Homo sapiens) (UniProt P37231); test: qHTS assay to identify small molecule antagonists of the peroxisome proliferator-activated receptor gamma (PPARg) signaling pathway (AID 743191; calls by dose curve; note: nearly all actives have a fitted effect of over 30% in size); conditions: HEK293H PPARg-UAS-bla, beta-lactamase ratio, antagonist, 17 h; series mostly up to 62.6 µM
Method in brief: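 Beta-lactamase reporter under UAS control in HEK293H PPARg-bla cells; compound treatment 17 h at 37C. Read-out: fluorescence intensity after 1 h room-temperature incubation with LiveBLAzer B/G FRET substrate.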

[6] = qHTS assay to identify small molecule antagonists of the peroxisome proliferator-activated receptor gamma (PPARg) signaling pathway - cell viability counter screen (AID 743194); conditions: PPARg-bla HEK293H viability, CellTiter-Glo luminescence, 17 h, co-treated with 50 nM rosiglitazone; series mostly up to 62.6 µM; note: nearly all actives have a fitted effect of over 55% in size
Method in brief: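 Viability was measured as CellTiter-Glo luminescence in GeneBLAzer PPARg UAS-bla HEK293H cells. These cells had been exposed 17 h at 37 C to compounds together with rosiglitazone at 50 nM final, with the beta-lactamase readout taken in the same wells.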

[7] = qHTS assay for small molecule agonists of the antioxidant response element (ARE) signaling pathway (AID 743202; active = well fitted activation curve with a large enough effect in the signal ratio in the repeat runs, not every such curve was filed as active; the % refers to the signal ratio; note: potency is the fitted concentration of half-maximal effect); conditions: HepG2 ARE-bla reporter, beta-lactamase FRET, 16 h; series mostly up to 73.3 µM
Method in brief: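 After 16 hours of compound treatment at 37 C, HepG2 cells with a stably integrated ARE-driven beta-lactamase reporter were loaded 2 hours at room temperature with LiveBLAzer B/G FRET substrate and fluorescence intensity measured.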

[8] = qHTS assay for small molecule agonists of the antioxidant response element (ARE) signaling pathway - cell viability counter screen (AID 743203; calls by dose curve; note: nearly all actives have a fitted effect of over 55% in size); conditions: ARE-bla HepG2 viability, CellTiter-Glo luminescence, 16 h; series mostly up to 73.3 µM
Method in brief: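 Parallel cytotoxicity read-out for the ARE-bla screen: HepG2 reporter cells, 16 hrs with compounds, then CellTiter-Glo luminescence.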

[9] = qHTS assay for small molecule activators of the heat shock response signaling pathway - cell viability counter screen (AID 743209); conditions: HSE-bla HeLa viability, CellTiter-Glo luminescence, 5 h; series mostly up to 62.6 µM; note: nearly all actives have a fitted effect of over 50% in size
Method in brief: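 To flag cytotoxic compounds, HSE-bla HeLa cells plated at 1500 cells/well were dosed for 5 h at 37 C, followed by the reporter FRET read and then CellTiter-Glo, with luminescence recorded 30 min after reagent addition.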

[10] = qHTS assay for small molecule activators of the heat shock response signaling pathway (AID 743210; active = well fitted activation curve with a large enough effect in the signal ratio in the repeat runs, with a control signal flat, not every such curve was filed as active; the % refers to the signal ratio); conditions: HeLa HSE-bla reporter, beta-lactamase ratio, 5 h; series mostly up to 62.6 µM
Method in brief: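 Compound exposure lasted 5 h at 37 C in HeLa cells carrying a heat-shock-element-driven beta-lactamase reporter. Read-out: fluorescence intensity after 2.5 h room-temperature loading with LiveBLAzer B/G FRET substrate.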

Measured: Potency

Cc1ncc([N+](=O)[O-])n1CCO
inactive: all assays above

O=c1[nH]cc(F)c(=O)[nH]1
inactive: all assays above

Cc1cc(C)nc(NS(=O)(=O)c2ccc(N)cc2)n1
inactive: all assays above

O=c1[nH]cnc2c1ncn2[C@H]1CC[C@@H](CO)O1
not listed: [10]
inactive: all other assays above

C[C@](N)(Cc1ccc(O)c(O)c1)C(=O)O
not listed: [10]
inactive: all other assays above

Nc1c2c(nc3ccccc13)CCCC2
active: [2] 4.86 µM and 61.1 µM
inactive: all other assays above

NC(CO)(CO)CO
inactive: all assays above

CC1(C)O[C@@H]2C[C@H]3[C@@H]4CCC5=CC(=O)C=C[C@]5(C)[C@@]4(F)[C@@H](O)C[C@]3(C)[C@]2(C(=O)CO)O1
not listed: [10]
inactive: all other assays above

Cc1cccc(C)c1
inactive: all assays above

CCCCNC(=O)NS(=O)(=O)c1ccc(C)cc1
inactive: all assays above

CC(O)(P(=O)(O)O)P(=O)(O)O
inactive and 15.4 µM (active): [2]
not listed: [10]
inactive: all other assays above

CN1CCC[C@H]1c1cccnc1
not listed: [10]
inactive: all other assays above

CN(N=O)C(=O)N[C@@H]1[C@@H](O)[C@H](O)[C@@H](CO)O[C@@H]1O
inactive: all assays above

NS(=O)(=O)c1cc2c(cc1Cl)NCNS2(=O)=O
inactive: all assays above

O=C1NC(=O)C(c2ccccc2)(c2ccccc2)N1
inactive: all assays above

O=C(O)CC(O)C(=O)O (stereo not drawn)
inactive: all assays above

CCCc1cc(=O)[nH]c(=S)[nH]1
inactive: all assays above

CC(=O)CCC(=O)O
not listed: [10]
inactive: all other assays above

O=C(O)c1ccccc1
not listed: [10]
inactive: all other assays above

F[B-](F)(F)F
inactive and 27.6 µM (active): [7]
inactive: all other assays above
